Experimental data: PubChem BioAssay AID1159580 (chemical genetic matrix, 2015)
Where “and” joins values, the source holds several entries; their conditions need not be identical. Equal entries are not always repeated. Hit rate of the full screen: of about 5,500 compounds, about 2,000 (36%) were called active. Another 18% or so got no clear call; they are omitted. This is one part of the list. Values without a mark were called inactive. Rule as the data show it: active = normalized growth mostly below about 0.91 (no sharp cut-off); inconclusive = no clear call, values can overlap the other calls; inactive = mostly above about 0.92.

Assay: chemical genetic growth profiling, strain panel (AID 1159580);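 also: tested at 20 µM; growth read once vehicle control cultures reached saturation at 30 °C; 1 = growth at the plate median or of vehicle wells; lower values mean less growth of the strain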
Conditions: S. cerevisiae deletion strains, growth OD

CC1(C)O[C@H]2CC(=O)OC[C@]23[C@H]2CC[C@@]4(C)[C@H](c5ccoc5)OC(=O)[C@H]5O[C@]54[C@]2(C)C(=O)C[C@@H]13
normalized growth (locus YAL013W, strain DEP1, active compounds read low): 1.02 | normalized growth (locus YAL021C, strain ccr4, active compounds read low): 0.982 | normalized growth (locus YAL026C, strain drs2, active compounds read low): 0.99 | normalized growth (locus YAL030W, strain snc1, active compounds read low): 0.98 | normalized growth (locus YBL061C, strain skt5, active compounds read low): 0.987 | normalized growth (locus YBR009C, strain hhf1, active compounds read low): 0.968 | normalized growth (locus YBR021W, strain FUR4, active compounds read low): 1.21 [resistant] (active) | normalized growth (locus YBR023C, strain chs3, active compounds read low): 0.995 | normalized growth (locus YBR171W, strain sec66, active compounds read low): 0.964 | normalized growth (locus YBR229C, strain ROT2, active compounds read low): 1.01 | normalized growth (locus YBR231C, strain swc5, active compounds read low): 1 | normalized growth (locus YBR279W, strain paf1, active compounds read low): 0.992 | normalized growth (locus YCL011C, strain gbp2, active compounds read low): 0.98 | normalized growth (locus YCL016C, strain dcc1, active compounds read low): 0.99 | normalized growth (locus YCL029C, strain bik1, active compounds read low): 0.976 | normalized growth (locus YCL061C, strain MRC1, active compounds read low): 0.974 | normalized growth (locus YCL069W, strain vba3, active compounds read low): 0.969 | normalized growth (locus YCR088W, strain abp1, active compounds read low): 0.984 | normalized growth (locus YDL005C, strain med2, active compounds read low): 0.962 | normalized growth (locus YDL035C, strain GPR1, active compounds read low): 1.02 | normalized growth (locus YDL040C, strain nat1, active compounds read low): 0.984 | normalized growth (locus YDL074C, strain BRE1, active compounds read low): 0.992 | normalized growth (locus YDL101C, strain DUN1, active compounds read low): 0.985 | normalized growth (locus YDL134C, strain PPH21, active compounds read low): 1.01 | normalized growth (locus YDL185W, strain tfp1, active compounds read low): 0.962 | normalized growth (locus YDL192W, strain arf1, active compounds read low): 0.988 | normalized growth (locus YDR001C, strain nth1, active compounds read low): 0.984 | normalized growth (locus YDR069C, strain doa4, active compounds read low): 0.989 | normalized growth (locus YDR101C, strain arx1, active compounds read low): 0.998 | normalized growth (locus YDR137W, strain rgp1, active compounds read low): 1.01 | normalized growth (locus YDR150W, strain NUM1, active compounds read low): 0.994 | normalized growth (locus YDR159W, strain sac3, active compounds read low): 0.99 | normalized growth (locus YDR162C, strain NBP2, active compounds read low): 1.02 | normalized growth (locus YDR195W, strain ref2): 0.967 | normalized growth (locus YDR297W, strain sur2, active compounds read low): 1.01 | normalized growth (locus YDR318W, strain mcm21, active compounds read low): 0.994 | normalized growth (locus YDR334W, strain swr1, active compounds read low): 0.958 | normalized growth (locus YDR335W, strain msn5, active compounds read low): 0.986 | normalized growth (locus YDR388W, active compounds read low): 1.01 | normalized growth (locus YDR392W, strain spt3, active compounds read low): 0.986 | normalized growth (locus YDR502C, strain sam2, active compounds read low): 0.99 | normalized growth (locus YEL003W, strain gim4, active compounds read low): 0.981 | normalized growth (locus YEL037C, strain rad23, active compounds read low): 0.971 | normalized growth (locus YEL061C, strain CIN8 (second series), active compounds read low): 0.991 | normalized growth (locus YEL061C, strain CIN8, active compounds read low): 1 | normalized growth (locus YER015W, strain faa2, active compounds read low): 0.989 | normalized growth (locus YER016W, strain bim1, active compounds read low): 0.98 | normalized growth (locus YER110C, active compounds read low): 0.975 | normalized growth (locus YER111C, strain swi4, active compounds read low): 0.95 | normalized growth (locus YER155C, strain BEM2 (second series), active compounds read low): 0.952 | normalized growth (locus YER155C, strain BEM2, active compounds read low): 0.995 | normalized growth (locus YER167W, strain BCK2, active compounds read low): 1 | normalized growth (locus YFR010W, strain ubp6, active compounds read low): 0.986 | normalized growth (locus YGL078C, strain dbp3, active compounds read low): 0.985 | normalized growth (locus YGL086W, strain mad1, active compounds read low): 0.993 | normalized growth (locus YGL167C, strain pmr1, active compounds read low): 0.975 | normalized growth (locus YGL173C, strain kem1, active compounds read low): 0.982 | normalized growth (locus YGL227W, strain vid30, active compounds read low): 0.987 | normalized growth (locus YGL240W, strain doc1, active compounds read low): 0.962 | normalized growth (locus YGL248W, strain PDE1, active compounds read low): 1.02 | normalized growth (locus YGL253W, strain hxk2, active compounds read low): 1.01 | normalized growth (locus YGR135W, strain pre9, active compounds read low): 1 | normalized growth (locus YGR229C, strain SMI1, active compounds read low): 1.04 | normalized growth (locus YGR252W, strain gcn5, active compounds read low): 1.07 | normalized growth (locus YHR013C, strain ard1, active compounds read low): 0.95 | normalized growth (locus YHR027C, strain rpn1, active compounds read low): 0.993 | normalized growth (locus YHR030C, strain SLT2, active compounds read low): 1 and 1.01 | normalized growth (locus YHR079C, strain IRE1 (second series), active compounds read low): 0.98 | normalized growth (locus YHR079C, strain IRE1, active compounds read low): 1.03 | normalized growth (locus YHR094C, strain hxt1, active compounds read low): 0.984 | normalized growth (locus YHR129C, strain ARP1, active compounds read low): 1 | normalized growth (locus YHR142W, strain chs7, active compounds read low): 0.973 | normalized growth (locus YHR200W, strain rpn10, active compounds read low): 0.987 | normalized growth (locus YIL066C, strain RNR3, active compounds read low): 1.02 | normalized growth (locus YIL073C, strain SPO22, active compounds read low): 0.932 | normalized growth (locus YIL125W, strain kgd1, active compounds read low): 0.997 | normalized growth (locus YIR030C, strain dcg1, active compounds read low): 0.984 | normalized growth (locus YJL092W, strain hpr5, active compounds read low): 0.962 | normalized growth (locus YJL095W, strain BCK1 (second series), active compounds read low): 0.966 | normalized growth (locus YJL095W, strain BCK1, active compounds read low): 0.985 and 1.03 | normalized growth (locus YJL115W, strain asf1, active compounds read low): 0.95 | normalized growth (locus YJL129C, strain trk1, active compounds read low): 0.973 | normalized growth (locus YJL134W, strain LCB3, active compounds read low): 1 | normalized growth (locus YJL154C, strain vps35, active compounds read low): 0.975 | normalized growth (locus YJL164C, strain tpk1, active compounds read low): 0.986 | normalized growth (locus YJL166W, strain qcr8, active compounds read low): 0.979 | normalized growth (locus YJL168C, strain set2, active compounds read low): 0.989 | normalized growth (locus YJL187C, strain SWE1 (second series), active compounds read low): 0.996 | normalized growth (locus YJL187C, strain SWE1, active compounds read low): 0.967 | normalized growth (locus YJR043C, strain POL32, active compounds read low): 1.05 | normalized growth (locus YJR066W, strain TOR1, active compounds read low): 0.946 | normalized growth (locus YJR075W, strain HOC1, active compounds read low): 0.989 | normalized growth (locus YKL009W, strain mrt4, active compounds read low): 0.963 | normalized growth (locus YKL068W, active compounds read low): 0.987 | normalized growth (locus YKL085W, strain MDH1 (second series), active compounds read low): 0.992 | normalized growth (locus YKL085W, strain MDH1, active compounds read low): 0.992 | normalized growth (locus YKL160W, strain elf1, active compounds read low): 1 | normalized growth (locus YKR001C, strain vps1, active compounds read low): 0.985 | normalized growth (locus YKR026C, strain gcn3, active compounds read low): 0.998 | normalized growth (locus YKR091W, strain srl3, active compounds read low): 0.98 | normalized growth (locus YLL001W, strain dnm1, active compounds read low): 0.959 | normalized growth (locus YLL026W, active compounds read low): 0.988 | normalized growth (locus YLL041C, strain sdh2, active compounds read low): 0.97 | normalized growth (locus YLR027C, strain aat2, active compounds read low): 0.965 | normalized growth (locus YLR039C, strain RIC1, active compounds read low): 1.01 | normalized growth (locus YLR058C, strain SHM2, active compounds read low): 1 | normalized growth (locus YLR102C, strain apc9, active compounds read low): 0.983 | normalized growth (locus YLR113W, strain HOG1, active compounds read low): 1.04 | normalized growth (locus YLR221C, strain rsa3, active compounds read low): 1 | normalized growth (locus YLR258W, strain gsy2, active compounds read low): 0.996 | normalized growth (locus YLR262C, strain YPT6 (second series), active compounds read low): 1.01 | normalized growth (locus YLR262C, strain YPT6, active compounds read low): 1 | normalized growth (locus YLR268W, strain sec22, active compounds read low): 0.961 | normalized growth (locus YLR320W, strain mms22, active compounds read low): 0.992 | normalized growth (locus YLR330W, strain CHS5, active compounds read low): 0.998 | normalized growth (locus YLR342W, strain FKS1 (second series), active compounds read low): 1.07 | normalized growth (locus YLR342W, strain FKS1, active compounds read low): 0.975 | normalized growth (locus YLR357W, strain rsc2, active compounds read low): 0.99 | normalized growth (locus YLR370C, strain arc18, active compounds read low): 0.97 | normalized growth (locus YLR371W, strain rom2, active compounds read low): 0.98 | normalized growth (locus YLR384C, strain iki3, active compounds read low): 0.999 | normalized growth (locus YLR418C, strain cdc73, active compounds read low): 0.994 | normalized growth (locus YML016C, strain PPZ1, active compounds read low): 1.01 | normalized growth (locus YML032C, strain rad52, active compounds read low): 1.01 | normalized growth (locus YML120C, strain ndi1, active compounds read low): 0.969 | normalized growth (locus YML124C, strain tub3, active compounds read low): 0.99 | normalized growth (locus YMR058W, strain fet3, active compounds read low): 0.974 | normalized growth (locus YMR078C, strain ctf18, active compounds read low): 0.982 | normalized growth (locus YMR125W, strain sto1, active compounds read low): 0.985 | normalized growth (locus YMR129W, active compounds read low): 0.99 | normalized growth (locus YMR205C, strain PFK2, active compounds read low): 1.01 | normalized growth (locus YMR223W, strain ubp8, active compounds read low): 0.994 | normalized growth (locus YMR231W, strain pep5, active compounds read low): 0.981 | normalized growth (locus YMR263W, strain SAP30, active compounds read low): 0.985 | normalized growth (locus YMR307W, strain GAS1, active compounds read low): 1.04 | normalized growth (locus YNL067W, strain RPL9B, active compounds read low): 0.961 | normalized growth (locus YNL071W, strain lat1, active compounds read low): 0.995 | normalized growth (locus YNL128W, strain TEP1, active compounds read low): 0.993 | normalized growth (locus YNL153C, strain GIM3, active compounds read low): 0.994 | normalized growth (locus YNL183C, strain NPR1, active compounds read low): 0.934 | normalized growth (locus YNL209W, strain ssb2, active compounds read low): 0.979 | normalized growth (locus YNL233W, strain BNI4, active compounds read low): 0.997 | normalized growth (locus YNL248C, strain rpa49, active compounds read low): 0.979 | normalized growth (locus YNL250W, strain rad50, active compounds read low): 0.932 | normalized growth (locus YNL271C, strain bni1, active compounds read low): 0.987 | normalized growth (locus YNL298W, strain CLA4, active compounds read low): 1 | normalized growth (locus YNL307C, strain MCK1, active compounds read low): 0.983 | normalized growth (locus YNL322C, strain KRE1 (second series), active compounds read low): 0.959 | normalized growth (locus YNL322C, strain KRE1, active compounds read low): 0.997 | normalized growth (locus YNR049C, strain mso1, active compounds read low): 0.956 | normalized growth (locus YNR052C, strain pop2, active compounds read low): 0.994 | normalized growth (locus YOL006C, strain TOP1, active compounds read low): 0.922 | normalized growth (locus YOL012C, strain htz1): 0.665 | normalized growth (locus YOL147C, strain pex11, active compounds read low): 0.998 | normalized growth (locus YOR001W, strain rrp6, active compounds read low): 0.995 | normalized growth (locus YOR061W, strain CKA2, active compounds read low): 1.01 | normalized growth (locus YOR069W, strain VPS5, active compounds read low): 1 | normalized growth (locus YOR070C, strain gyp1, active compounds read low): 0.992 | normalized growth (locus YOR080W, strain dia2, active compounds read low): 0.961 | normalized growth (locus YOR083W, strain WHI5, active compounds read low): 0.975 | normalized growth (locus YOR106W, strain vam3, active compounds read low): 1.01 | normalized growth (locus YOR136W, strain idh2, active compounds read low): 0.985 | normalized growth (locus YOR144C, strain elg1, active compounds read low): 1.01 | normalized growth (locus YOR184W, strain ser1, active compounds read low): 0.988 | normalized growth (locus YOR231W, strain MKK1, active compounds read low): 1.04 | normalized growth (locus YOR265W, strain rbl2, active compounds read low): 0.984 | normalized growth (locus YOR270C, strain vph1, active compounds read low): 0.988 | normalized growth (locus YOR290C, strain snf2, active compounds read low): 0.973 | normalized growth (locus YOR316C, strain cot1, active compounds read low): 0.992 | normalized growth (locus YPL051W, strain arl3, active compounds read low): 0.986 | normalized growth (locus YPL078C, strain atp4, active compounds read low): 0.97 | normalized growth (locus YPL106C, strain sse1, active compounds read low): 0.939 | normalized growth (locus YPL240C, strain hsp82, active compounds read low): 0.992 | normalized growth (locus YPL256C, strain CLN2, active compounds read low): 1.01 | normalized growth (locus YPR119W, strain clb2, active compounds read low): 0.994 | normalized growth (locus YPR141C, strain kar3, active compounds read low): 0.991 | normalized growth (locus YPR163C, strain tif3, active compounds read low): 1 | normalized growth (locus YPR167C, strain met16, active compounds read low): 0.989 | normalized growth (strain wtn01, active compounds read low): 0.974
